DT40 TDP1 no CPT: qHTS for Inhibitors of human tyrosyl-DNA phosphodiesterase 1 (TDP1): qHTS in cells in absence of CPT. AID 686978, 2013. DT40 Tdp1-/- hTDP1 cells, no CPT, ATP luminescence, 48 h. 15% of 420,000 active. Potency, µM (doses to about 46.2 µM), most hits filed as inhibitors; note: nearly all actives have a fitted effect of over 55% in size
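DT40 Tdp1-/-;hTDP1 cells, no CPT (DMSO vehicle only), 400 cells/well; compounds pin-transferred; ≥48 hr, 37 °C; CellTiter-Glo 30 min RT dark, luminescence read.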
IL-1B inflam inh: inflammasome signaling inhibition, IL-1 beta readout. activity change, % at 57.5 µM. THP-1 LPS/ATP IL-1B secretion, AlphaLISA, 16 h; hits give low values. AID 743279. 4.7% of 360,000 active; in the data active = activity change below about -50%; inconclusive = mostly about -30% to -49%
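Secreted IL-1B measured by AlphaLISA bead assay after 16 h compound exposure of THP-1 cells; compounds (final up to 57.5 uM) added 1 h before LPS (250 ng/mL) and ATP (1.25 mM) stimulation; lower signal means less secretion.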
HT1080 IDH1KD tx: toxicity to HT-1080 IDH1 knockdown cells (counter line); HT-1080 IDH1 knockdown viability, ATP luminescence, 48 h; Potency, µM (series often up to 46.1 µM), hits mostly cytotoxic; 2% of 360,000 active
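% activity derives from luminescence (CellTiter-Glo), normalised to DMSO and no-cell wells. HT-1080-IDH1KD cells, 750/well, had 48 h compound exposure at 37 °C.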
DT40 TDP1 CPT: growth inhibition of DT40 Tdp1-/-;hTDP1 cells with camptothecin (screen for TDP1 inhibitors); chicken DT40 Tdp1-/-;hTDP1 cells + 20 nM CPT, ATP luminescence, 48 h; Potency, µM (titrated, usually from 46.2 µM), most hits filed as inhibitors; AID 686979; 12% of 420,000 active; note: nearly all actives have a fitted effect of over 55% in size
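Chicken DT40 Tdp1-/- cells stably complemented with human TDP1 were seeded at 400 cells/well in medium containing 20 nM camptothecin, exposed to pin-transferred compounds, and grown at 37 °C for at least 48 hr. Viability was read as ATP luminescence.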
HT1080NT lethal: kills 2HG-producing HT-1080-NT fibrosarcoma cells; HT-1080-NT fibrosarcoma viability, CellTiter-Glo ATP luminescence, 48 h; Potency, µM (doses to about 46.1 µM), actives largely listed as cytotoxic; 1.6% of 360,000 active;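 note: NT is the 2HG producing partner of a matched IDH1 knockdown line; nearly all actives have a fitted effect of over 55% in size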
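Read-out is CellTiter-Glo luminescence after 10 minutes at room temperature, following 48 hours' compound treatment of HT-1080-NT cells (750 cells/well, RPMI, 5% FBS, 37 degrees C).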
Each line names hits and unclear results; the compound was inactive in the other large screens. In the library only some 19% were active in any assay of this set; here they are far more common. Unless noted, calls come from the whole dose curve; as a rule, active = well fitted curve in the direction sought with a large enough effect; inconclusive = small, poorly fitted or top-dose-only effect, or another doubt; inactive = no such curve, though single readings can be large; an effect the other way counts as inactive or inconclusive.

COc1ccc2c(c1)/C(=C\c1cccc(/C=C3/C(=O)Nc4ccc(OC)cc43)n1)C(=O)N2	DT40 TDP1 no CPT 1.8µM, IL-1B inflam inh -107, HT1080 IDH1KD tx 3.3µM, DT40 TDP1 CPT 1.6µM, HT1080NT lethal 2.9µM
COc1ccc(-c2cnc3c(NC(C)=O)cc(-c4ccc(C(=O)NC5CC5)cc4)cn23)cc1OC	DT40 TDP1 no CPT 23.1µM, DT40 TDP1 CPT 23.1µM
Cc1nn(CC(=O)NCCCN2CCN(Cc3ccccc3)CC2)c(=O)c2cc(-c3ccccc3)nn12	DT40 TDP1 no CPT 21µM, DT40 TDP1 CPT inconclusive
CCCOC1CCCN(Cc2nc(-c3ccc(C(=O)OC)cc3)no2)C1 (stereo not given)	DT40 TDP1 no CPT inconclusive, DT40 TDP1 CPT inconclusive
COc1ccc([N+](=O)[O-])cc1NS(=O)(=O)c1cccc(C(=O)O)c1	none
COc1ccc(NCc2nnc(SCC(=O)Nc3nc(-c4ccccc4)cs3)n2-c2ccccc2)cc1	DT40 TDP1 no CPT 23µM, DT40 TDP1 CPT 4.6µM
CCCN(CCC)Cc1c(C(=O)N/N=C/C(C)=C\c2ccccc2)nnn1-c1nonc1N	DT40 TDP1 no CPT 26µM, IL-1B inflam inh -68, HT1080 IDH1KD tx inconclusive, DT40 TDP1 CPT 16µM
O=C(NCc1cccnc1)Nc1ccc(Cl)cc1	none
CCCCN1C(=O)N(CCc2ccc(F)cc2)S(=O)(=O)c2cc(C(F)(F)F)ccc21	DT40 TDP1 no CPT inconclusive
Cc1ccc(NC(=O)COc2ccc(/C(N)=N/O)cc2)cc1C	HT1080NT lethal inconclusive
Cc1nc2ccc(NC(=O)c3cc([N+](=O)[O-])cc([N+](=O)[O-])c3Cl)cc2s1	DT40 TDP1 no CPT 6.5µM, IL-1B inflam inh inconclusive, DT40 TDP1 CPT 5.2µM
Cc1cccc(-n2c(O)c(/C=N/NC(=O)c3ccccc3Cl)c3ccccc3c2=O)n1	DT40 TDP1 no CPT inconclusive, HT1080 IDH1KD tx inconclusive, DT40 TDP1 CPT inconclusive
CCn1ccc2c(OCC(=O)NCCc3ccc(OC)c(OC)c3)cccc2c1=O	DT40 TDP1 no CPT inconclusive
COc1cc(/C=N/NC(=O)c2nnn(-c3nonc3N)c2C(C)C)ccc1OCc1ccccc1	DT40 TDP1 no CPT 20.6µM, DT40 TDP1 CPT inconclusive, HT1080NT lethal inconclusive
CN1CCN(C(=O)CCn2c(=O)c3cccn3c3cccnc32)CC1	none
CC(=O)c1c(C)[nH]c(C(=O)CN2CCN(S(=O)(=O)c3ccccc3F)CC2)c1C	DT40 TDP1 no CPT inconclusive, DT40 TDP1 CPT inconclusive, HT1080NT lethal inconclusive
O=CN/N=C/c1c(O)ccc2ccccc12	DT40 TDP1 no CPT 6.5µM, HT1080 IDH1KD tx inconclusive, DT40 TDP1 CPT 7.3µM
COc1ccc(C(C)=O)cc1CSc1nc2ccccc2c(=O)n1-c1ccccc1C	DT40 TDP1 no CPT 21µM, DT40 TDP1 CPT 18µM
COc1ccc(Cn2c(O)c(C=Nc3ccc(OC)cc3)c3ccccc3c2=O)cc1	HT1080NT lethal inconclusive
Cc1ccc(C2=N/C(=C/N3CCOCC3)C(=O)O2)cc1	none
COc1ccc(/C=C/C(=O)c2ccc3c4c(cccc24)CC3)cc1OC	DT40 TDP1 no CPT 16.4µM, HT1080 IDH1KD tx 16.4µM, DT40 TDP1 CPT 20.6µM, HT1080NT lethal inconclusive
C[C@H](O)[C@@H]1C(=O)N2CCc3c([nH]c4ccccc34)[C@@H]2C[C@@H]1N(C)C(=O)c1cc(Cl)cc(Cl)c1	DT40 TDP1 no CPT 18µM, HT1080 IDH1KD tx inconclusive, DT40 TDP1 CPT 23µM
Cc1cccc(NC(=S)NCCc2ccccc2)n1	DT40 TDP1 no CPT 16.4µM, DT40 TDP1 CPT inconclusive
Cc1cccc(C)c1NC(=O)CN1CCCC1	none
COC(=O)c1ccc(OC(C)C(=O)c2ccc(C)cc2)cc1 (stereo not given)	DT40 TDP1 no CPT inconclusive
Cc1ccc(S(=O)(=O)Nc2cccc(-c3ccc4nnc(C)n4n3)c2)s1	DT40 TDP1 no CPT inconclusive
CN(C)c1ccc(/C=C(/C(=O)c2ccc(Cl)cc2Cl)n2cncn2)cc1	DT40 TDP1 no CPT 23µM, HT1080 IDH1KD tx inconclusive, DT40 TDP1 CPT 23µM, HT1080NT lethal inconclusive
CCOC(=O)C1=C(C)N=c2s/c(=C/c3cccc([N+](=O)[O-])c3O)c(=O)n2C1c1ccc(OC)cc1OC (stereo not given)	DT40 TDP1 no CPT inconclusive, DT40 TDP1 CPT inconclusive
CN(C(=O)c1cccc(NC(=O)Cc2ccc(NC(=O)C3CCN(C(=O)CCc4ccccc4)CC3)cc2)c1)C1CCC1	DT40 TDP1 no CPT 13µM, DT40 TDP1 CPT 13µM
CCC(=O)Nc1cc(NC(=O)CSc2ncc(-c3ccc(F)cc3)n2Cc2ccco2)ccc1C	IL-1B inflam inh inconclusive
COC(=O)c1sccc1S(=O)(=O)N(CC(=O)Nc1c(C)cccc1C)c1ccc(C)c(C)c1	DT40 TDP1 CPT 16.4µM (no result: IL-1B inflam inh, HT1080 IDH1KD tx, HT1080NT lethal)
CC1CCC/C=C/C(=O)c2c(O)cc(O)cc2CC(=O)O1 (stereo not given)	DT40 TDP1 no CPT 4.11µM, IL-1B inflam inh -115.0, HT1080 IDH1KD tx 20.6µM, DT40 TDP1 CPT 4.61µM, HT1080NT lethal 18.4µM
Cc1ccc(-c2cc3nc(NCCc4ccncc4)n(C)c(=O)c3s2)cc1	DT40 TDP1 no CPT inconclusive, DT40 TDP1 CPT 23µM, HT1080NT lethal inconclusive
CCOC(=O)Cc1csc(NC(=O)CCCCCN2C(=O)c3ccccc3C2=O)n1	IL-1B inflam inh -56
CCOC(=O)C1CCCN(C(=O)c2ccc(Cl)c(S(=O)(=O)N3CCc4ccccc43)c2)C1 (stereo not given)	DT40 TDP1 no CPT 13µM, DT40 TDP1 CPT inconclusive
Cc1nn(CC(=O)N2CCN(c3ccccc3)CC2)c(=O)c2cc3cc(F)ccc3n12	none (no result: IL-1B inflam inh, HT1080 IDH1KD tx, HT1080NT lethal)
